Hits are enriched below; roughly 1.8% of the tested compounds scored in any of these assays.
LYPLA2 counter: blocks human lysophospholipase 2, a PME1 counter-screen; O95372; recombinant LYPLA2, FP-Rh probe fluorescence polarization; inhibition, % at 5.9 µM; 0.38% of 320,000 active;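 active = inhibition above the screen-wide mean plus 3 SD, limit set per campaign, cut at about 26% in these data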;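 note: 0% = LYPLA2 with DMSO and 100% = wells lacking LYPLA2 enzyme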
Target sequence (O95372 whole entry, looked up): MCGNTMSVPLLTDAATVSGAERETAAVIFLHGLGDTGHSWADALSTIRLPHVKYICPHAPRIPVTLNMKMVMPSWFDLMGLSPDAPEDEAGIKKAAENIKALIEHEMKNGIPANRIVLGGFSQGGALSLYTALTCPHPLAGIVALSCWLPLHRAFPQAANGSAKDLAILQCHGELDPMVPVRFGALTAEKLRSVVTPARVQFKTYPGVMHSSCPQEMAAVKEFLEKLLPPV
GSTO1 counter: GSTO1 inhibition, counter-screen for RBBP9 inhibitors; P78417; recombinant GSTO1, activity-based probe fluorescence polarization; inhibition, % at 5.96 µM; 1.1% of 300,000 active; AID 1974;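 active = inhibition above the campaign mean inhibition plus 3 SD, cut at about 35% in these data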;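 note: 0% = GSTO1-1 with DMSO and 100% = wells lacking GSTO1-1 enzyme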
PME-1 inh: blocks human protein phosphatase methylesterase 1 | recombinant PME-1, FP-Rh probe fluorescence polarization | inhibition, % at 5.9 µM | 0.53% of 320,000 active | AID 2130;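 active = inhibition above the campaign mean of all compounds plus 3 SD, cut at about 26% in these data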;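 note: competitive labeling of PME-1 active site by serine hydrolase directed probe; 0% = PME-1 with DMSO and 100% = wells lacking PME-1 enzyme; inhibitors block probe labeling so polarization falls and inhibition rises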
Target sequence (Q9Y570 whole entry, looked up): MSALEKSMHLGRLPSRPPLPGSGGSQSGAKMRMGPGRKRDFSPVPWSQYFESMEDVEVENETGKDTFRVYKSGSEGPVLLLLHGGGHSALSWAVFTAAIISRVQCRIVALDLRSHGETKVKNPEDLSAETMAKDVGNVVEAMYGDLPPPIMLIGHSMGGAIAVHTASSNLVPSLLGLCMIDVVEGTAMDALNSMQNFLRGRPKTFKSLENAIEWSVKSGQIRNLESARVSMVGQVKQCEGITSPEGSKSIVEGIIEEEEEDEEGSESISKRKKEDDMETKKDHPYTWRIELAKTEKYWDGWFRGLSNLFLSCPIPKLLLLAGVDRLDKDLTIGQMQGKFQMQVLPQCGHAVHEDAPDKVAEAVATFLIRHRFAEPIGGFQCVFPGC
Fam108B counter: counter-screen for RBBP9 inhibitors: inhibitors of mouse Fam108B; recombinant Fam108B, FP-Rh probe fluorescence polarization; inhibition, % at 9.51 µM; 0.33% of 300,000 active; AID 1947;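 active = inhibition above the screen mean inhibition plus 3 SD, computed separately per campaign, cut at about 18% in these data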;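 note: inhibitors lower polarization as less probe binds the enzyme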
PAD4 FP inh: blocks human protein arginine deiminase 4; inhibition, % at 6.36 µM; AID 485272; recombinant PAD4, RCA probe fluorescence polarization; Q9UM07; 0.41% of 330,000 active;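 active = percent inhibition above a cutoff equal to the mean of all tested compounds plus 3 SD, cut at about 15% in these data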;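 note: 0% = PAD4 with RCA probe and DMSO and 100% = probe without PAD4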
LYPLA1 inh: blocks human lysophospholipase 1, a PME1 counter-screen | O75608 | recombinant LYPLA1, FP-Rh probe fluorescence polarization | inhibition, % at 5.9 µM | 0.16% of 320,000 active | AID 2174;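 active = inhibition above the mean of all tested compounds plus 3 SD, set per campaign, cut at about 14% in these data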;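 note: inhibitors block serine hydrolase probe labeling of LYPLA1 so polarization falls; 0% = enzyme with DMSO and 100% = wells lacking LYPLA1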
PAD4 FP conf: PAD4 (human) inhibition, confirmed; shares compounds with PAD4 FP inh; recombinant PAD4, RCA probe fluorescence polarization; inhibition, % at 6.36 µM; 28% of 1,200 active; AID 488796;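 active = mean inhibition across replicates above the hit cutoff set by the earlier primary screen, cut at about 15% in these data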;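 note: inhibitors block active-site labeling by the probe so polarization falls; 0% = PAD4 with probe and DMSO and 100% = probe without PAD4 enzyme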
* = called active by the depositor; · = no result shown.

SMILES | LYPLA2 counter | GSTO1 counter | PME-1 inh | Fam108B counter | PAD4 FP inh | LYPLA1 inh | PAD4 FP conf
C/C(=N\NC(=O)C(=O)Nc1cccc(Cl)c1C)c1ccncc1 | -5 | 4 | -2 | 5 | 25* | 1 | 2
O=C(Nc1ccc(C(=O)N2CCCCC2)cc1)C1=CSCCO1 | -4 | -1 | 1 | -2 | -4 | 3 | ·
CN(CCO)c1nc(N)c2c(N)nc3c(c2c1C#N)CC(=O)N3C1CCCC1 | 1 | 14 | 6 | 13 | 16* | -2 | 3
COc1ccc(C)cc1NC(=O)CCCN1C(=O)CN(C)C1=O | -2 | · | 0 | · | 3 | 1 | ·
Nc1nccnc1C(=O)OCC(=O)Nc1ccc2[nH]c(=O)[nH]c2c1 | -4 | -45 | 1 | -1 | 1 | -3 | ·
COc1cc(C(=O)NC(=S)N2CCN(C)CC2)cc(OC)c1OC | · | · | · | · | -3 | · | ·
CC(C)(C)c1nnc(NS(=O)(=O)c2cc(Cl)ccc2Cl)s1 | -3 | -2 | -4 | -2 | -2 | -8 | ·
CC1(C)Cc2ccccc2C(CSc2ccccc2C(=O)O)=N1 | 0 | 12 | -4 | 3 | 20* | -4 | 20*
COc1ccc(NC(=O)COC(=O)CCCN2C(=O)c3ccccc3C2=O)cc1Cl | 5 | 2 | 1 | -1 | 3 | 1 | ·
COc1ccc2nc(C)cc(SCC(=O)N/N=C/c3cccc4ccccc34)c2c1 | -4 | -9 | -7 | -9 | -1 | -3 | ·
CCOC(=O)c1ccc(NC(=O)CSc2nc(=O)n(CCN3CCOCC3)c3c2CCC3)cc1 | -8 | 0 | 1 | 1 | 17* | -1 | 8
CC(=O)N1CCN(c2ccc(NS(=O)(=O)c3ccc(C)cc3)cc2)CC1 | 1 | 6 | 2 | 3 | 24* | 2 | 2
O=C(NC1(O)C(=O)c2ccccc2C1=O)c1c(Cl)cccc1Cl | 1 | 79* | 10 | 5 | 24* | -2 | 37*
CCOc1ccc(CNC(=O)Cn2ccc3cc(S(=O)(=O)N4CCCCCC4)ccc32)cc1 | 2 | 8 | 2 | 4 | 1 | -5 | ·
COc1cc(/C=N\NC(=O)c2ccc(Cl)cc2)ccc1Oc1ccc([N+](=O)[O-])cn1 | 11 | -8 | -5 | -4 | 3 | -7 | ·
NS(=O)(=O)c1ccc(NC(=S)NCc2ccc(Cl)cc2)cc1 | -10 | 0 | -5 | -3 | 20* | -7 | 6
COc1cc(-c2nc3c4ccccc4nc(=S)n3[nH]2)cc(OC)c1OC | 2 | -2 | 26 | 4 | 16* | -1 | 25*
Cc1[nH][nH]c(=O)c1C(c1ccc(-c2cccc(C(=O)O)c2)o1)c1c(C)[nH][nH]c1=O | 1 | 33 | 1 | -1 | 33* | -4 | -12
CCn1c(SC(C)C(=O)O)nc2sc3c(c2c1=O)CCC3 (stereo not drawn) | 2 | 12 | 1 | 11 | 16* | 1 | 5
CCCCCC(=O)N(Cc1ccccc1)c1c(N)n(CCOC)c(=O)[nH]c1=O | 2 | -2 | -3 | 3 | 38* | -3 | 4
O=c1c2cc(F)ccc2sn1-c1ccc(F)cc1 | 12 | · | 8 | · | 30* | 2 | 25*
CCOC(=O)C1CCN(C(=O)Cn2nc(C)n3nc(-c4ccc(CC)cc4)cc3c2=O)CC1 | -6 | 1 | 5 | 1 | 1 | -1 | ·
O=S(=O)(NC1=NCCCCC1)c1ccc2sc(NS(=O)(=O)c3ccc4ccccc4c3)nc2c1 | -6 | -42 | -5 | -2 | 30* | -2 | 22*
COCCNc1oc(/C=C/c2ccc(F)cc2)nc1S(=O)(=O)c1ccccc1 | 4 | 6 | 3 | -2 | 0 | -1 | ·
CCOC(=O)c1ccc(-n2[nH]c(-c3ccccc3)cc2=O)cc1 | 9 | 36* | 9 | 0 | 40* | 4 | -16
SMILES | LYPLA2 counter | GSTO1 counter | PME-1 inh | Fam108B counter | PAD4 FP inh | LYPLA1 inh | PAD4 FP conf
O=C(Nc1ccc2oc(-c3ccncc3)nc2c1)c1ccc2c(c1)OCO2 | 12 | 14 | 7 | -4 | -3 | 6 | ·
N#C/C(=C\c1ccc(N2CCOCC2)o1)c1nc2ccccc2[nH]1 | -56 | -59 | -78 | -101 | 6 | -16 | ·
N#CC(C#N)=C1C=C2C=C(N3CCCCC3)CCC2CC1 (stereo not drawn) | 3 | -26 | 10 | 13 | 49* | 11 | 21*
O=C(Nc1cccc(C(F)(F)F)c1)C1CCCO1 (stereo not drawn) | 9 | -6 | 5 | 2 | -5 | 4 | ·
CNC(=O)CN1C(=O)CSc2nc(C)cc(C)c21 | -3 | 2 | 6 | 1 | 2 | 2 | ·
CC1COC(c2cccn2Cc2ccccc2Cl)=N1 (stereo not drawn) | 1 | 1 | -4 | -3 | 45* | 0 | 0
CCOc1ccc(NC(=O)C2C(c3ccccc3)C2(Cl)Cl)cc1 (stereo not drawn) | -6 | -1 | 0 | 0 | 2 | -4 | ·
CC(C)CN(C(=O)C1CSC2(C)CCC(=O)N12)c1c(N)n(Cc2ccccc2)c(=O)[nH]c1=O (stereo not drawn) | 2 | 1 | 3 | -2 | 0 | 1 | ·
O=C(CN1CCCCCC1)Nc1ccc([N+](=O)[O-])cc1Cl | -2 | 4 | -1 | -1 | 4 | -2 | ·
Cc1ccc2c(c1)c1c3n2CCN(C(=O)CN2CCN(C)CC2)C3CCC1 (stereo not drawn) | 4 | 11 | 3 | -3 | 3 | 1 | ·
O=C1CC(c2ccc(F)cc2)c2cc3c(cc2N1)CCC3 (stereo not drawn) | 14 | 4 | 1 | 6 | 16* | 1 | 0
CC(=O)N(c1ccc2oc(=O)sc2c1)S(=O)(=O)c1cccc2cccnc12 | 5 | 33 | 4 | 2 | 33* | 0 | 22*
Cc1nn2c(=O)cc(COC(=O)c3c(F)cccc3Cl)nc2s1 | 7 | · | 4 | · | 3 | 1 | ·
COC(=O)Cc1c(C)c2ccc(OCC(=O)c3ccc(OC)c(OC)c3)cc2oc1=O | 3 | -6 | -8 | -3 | 1 | 1 | ·
CCCCn1[nH]c(-c2ccccc2)cc1=O | 5 | 57* | -12 | 2 | 45* | 0 | -5
CC(SC1=NCCN1S(=O)(=O)c1ccccc1)c1ccccc1 (stereo not drawn) | 6 | 3 | 7 | -1 | 0 | 0 | ·
CC[n+]1c(C)sc2cc(OC)ccc21 | 7 | 11 | -8 | 3 | 17* | 3 | 13
O=c1cc(CN2CCN(C/C=C/c3ccccc3)CC2)c2cc(O)c(-c3ccccc3)cc2o1 | 3 | 3 | 3 | 8 | -3 | -2 | ·
O=C(Oc1cccc(-c2cnc3ccccc3n2)c1)c1ccco1 | -3 | 13 | -2 | -3 | 24* | -2 | 19*

Compound activity from PubChem.
